Assay results from PubChem BioAssay AID488847 (NMMLSC, 2010).
In all, about 330,000 compounds went through this assay and about 1,900 (0.58%) were called active. The sample holds actives, similar compounds and a random draw of the others, so the mix is not that of the screen. Unmarked numbers belong to inactive results.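 The calls were made as follows: active = inhibition of aptamer binding above 40%, roughly 3 SD of noise, on plates passing a quality check; inactive = the rest.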

Target: Beta-adrenergic receptor kinase 1 (Homo sapiens) (UniProt P25098)
Assay: compounds blocking aptamer binding on GRK2 – biochemical, human GRK2, bead flow cytometry, HTS, primary screen (AID 488847);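 also: median bead fluorescence of bound FAM aptamer so fluorescent compounds give negative values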
Details: FAM-aptamer displacement from GRK2, at 10 µM, hits give high values

Sequence of Beta-adrenergic receptor kinase 1 (Homo sapiens) (P25098 whole entry, looked up): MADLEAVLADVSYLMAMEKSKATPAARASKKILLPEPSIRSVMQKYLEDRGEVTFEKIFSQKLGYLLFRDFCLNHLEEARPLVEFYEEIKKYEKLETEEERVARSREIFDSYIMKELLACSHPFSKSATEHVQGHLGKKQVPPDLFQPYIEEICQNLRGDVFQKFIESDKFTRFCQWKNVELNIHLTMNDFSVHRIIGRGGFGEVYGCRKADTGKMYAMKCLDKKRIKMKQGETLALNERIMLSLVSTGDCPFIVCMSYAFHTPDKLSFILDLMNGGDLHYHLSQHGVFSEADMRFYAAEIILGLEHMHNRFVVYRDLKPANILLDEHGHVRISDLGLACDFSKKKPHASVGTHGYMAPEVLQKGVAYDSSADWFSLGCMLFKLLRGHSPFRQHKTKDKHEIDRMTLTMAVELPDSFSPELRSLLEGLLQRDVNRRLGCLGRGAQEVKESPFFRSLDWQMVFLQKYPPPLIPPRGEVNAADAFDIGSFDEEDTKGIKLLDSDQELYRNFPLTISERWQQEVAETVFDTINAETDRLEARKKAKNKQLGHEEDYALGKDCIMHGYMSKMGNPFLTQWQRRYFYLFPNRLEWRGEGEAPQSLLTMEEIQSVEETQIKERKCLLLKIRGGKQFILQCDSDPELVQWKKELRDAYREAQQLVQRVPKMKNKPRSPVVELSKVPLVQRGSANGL

| SMILES | inhibition of aptamer binding |
| --- | --- |
| CCCCN(C(=O)c1ccc(C)o1)c1c(N)n(CCCC)c(=O)[nH]c1=O | 0% |
| COc1ccc(NC(=O)COc2ccc(C(=O)OCC(=O)N(C)C3CCS(=O)(=O)C3)cc2OC)cc1 (stereo not drawn) | 3% |
| CC(C)(C)OC(=O)N/N=C/c1ccc(C(=O)O)cc1 | 0% |
| CC(C)CN(C(=O)c1cccc(S(=O)(=O)N2CCCCC2)c1)C1CCS(=O)(=O)C1 (stereo not drawn) | 92% (active) |
| O=C1CCCCC1Sc1ccc(Cl)cc1[N+](=O)[O-] (stereo not drawn) | 1% |
| COc1ccccc1NC(=O)C1CCN(C(=O)c2ccc(C(C)(C)C)cc2)CC1 | 0% |
| CCCCN(CC)C(=O)c1ccc2c(c1)OCO2 | 3% |
| COc1ccc(Cl)cc1NC(=O)CCS(=O)(=O)c1ccc(Br)cc1 | 89% (active) |
| CCOc1ccccc1C(=O)NCc1ccco1 | 50% (active) |
| CCOc1ccc(OCC)c(NC(=O)CCS(=O)(=O)c2ccc(C)cc2)c1 | 0% |
| CC(C)CN(C(=O)c1ccc2c(c1)OCO2)C1CCS(=O)(=O)C1 (stereo not drawn) | 2% |
| O=C(COc1ccccc1)NCCc1nc2ccccc2[nH]1 | 59% (active) |
| O=C(Nc1ccccc1)Nc1ccc(C(F)(F)F)cn1 | 0% |
| COc1ccc(S(=O)(=O)NCC(c2ccc(C)cc2)N2CCN(C)CC2)cc1OC (stereo not drawn) | 0% |
| O=C1[C@@H]2C(c3cccnc3)=NO[C@@H]2C(=O)N1c1ccc(Cl)cc1Cl | 4% |
| Cc1ccc(C(=O)N/C(=C/c2cccnc2)C(=O)O)cc1 | 0% |
| CCOC(=O)C1CCCN(Cc2nc(N)nc(Nc3ccc(C)cc3)n2)C1 (stereo not drawn) | 60% (active) |
| O=C(C1CCC1)N1CCc2cc(S(=O)(=O)NCc3cccnc3)ccc21 | 0% |
| Cc1ccccc1-n1cc(CNC(=O)CC2C(=O)NCCN2C/C=C/c2ccccc2)cn1 (stereo not drawn) | 0% |
| O=C(ON=C1CCN(S(=O)(=O)c2ccccc2)CC1)c1ccc(Cl)cc1 | 1% |
| COc1ccc(S(=O)(=O)N2CN(CCc3ccc(OC)c(OC)c3)c3nc4ccccc4nc32)cc1 | 3% |
| COc1ccc(C(=O)CCC(=O)Nc2ccc(Cl)cc2)cc1 | 1% |
| Cc1ccc(OCc2cc(C(=O)N(C)CCn3ccnc3C)no2)cc1C | 4% |
| CCCc1nc2ccccc2c(C(=O)OCc2nnc(-c3cc(OC)c(OC)c(OC)c3)o2)c1CC | 41% (active) |
| Brc1ccc(-c2nnc(-c3ccccc3)o2)o1 | 5% |
| COc1ccc(CCNC(=O)c2ccc(CS(=O)(=O)c3ccc(Br)cc3)o2)cc1OC | 1% |
| CC(=O)N1CCN(CC(=O)Nc2ccc(C)c(F)c2)CC1 | 1% |
| Cc1cc(C)cc(N(CC(=O)N2CC=C(c3ccccc3)CC2)S(=O)(=O)c2c(C)noc2C)c1 | 0% |
